The panel holds about 83,000 compounds, 20% with a hit somewhere; the sample as a whole holds those more often.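 Testing used 96-well plates and a 48-hour single-concentration exposure. Example: -40 means 40% of the starting cells died.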 Activity calls are given as the source filed them. Rule for the calls: active = growth percent below 10; inactive = the rest.
Key:
Test in all cases: NCI-60 one-dose screen, 48 h (100 = growth as untreated, 0 = no growth, -100 = all killed)
Conditions in all cases: 10 µM unless noted
[1] = tested on: NCI-H23 lung
[2] = tested on: NCI-H226 lung
[3] = tested on: NCI-H322M lung
[4] = tested on: HOP-62 NSCLC
[5] = tested on: NCI-H460 lung
[6] = tested on: HOP-92 NSCLC
[7] = tested on: NCI-H522 lung
[8] = tested on: A549/ATCC NSCLC
[9] = tested on: 786-0 renal
[10] = tested on: COLO 205 colon
[11] = tested on: DU-145 prostate
[12] = tested on: K-562 leukemia
[13] = tested on: MALME-3M melanoma
[14] = tested on: MDA-MB-231 breast
[15] = tested on: RXF 393 renal
[16] = tested on: SF-268 CNS
[17] = tested on: SF-295 CNS
[18] = tested on: SF-539 CNS
[19] = tested on: UACC-257 melanoma
[20] = tested on: M14 melanoma

Measured: growth

COc1ccc2cc(C(=O)N3CCC([C@@H](C)C(=O)NCc4ccc5c(c4)OCO5)CC3)[nH]c2c1
inactive: [1] 26.3% [50 µM] | [3] 86.7% [50 µM] | [5] 41.9% [50 µM] | [8] 53.7% [50 µM] | [10] 88.5% [50 µM] | [11] 60.5% [50 µM] | [12] 77.2% [50 µM] | [13] 44.2% [50 µM] | [14] 34.1% [50 µM] | [16] 32.9% [50 µM] | [17] 48.1% [50 µM] | [18] 41.1% [50 µM] | [19] 77.8% [50 µM] | [20] 65.2% [50 µM]
active: [2] -5.97% [50 µM] | [4] -1.78% [50 µM] | [6] -17.6% [50 µM] | [7] -6.66% [50 µM] | [9] -10.5% [50 µM] | [15] -1.62% [50 µM]

CNCCCNc1nc2ccccc2c2c(=O)c3cc(Cl)ccc3sc12
active: [5] -70.5% | [6] 9.37% | [10] -84.4% | [11] -8.94% | [12] -70.1% | [14] -58.8% | [20] -57.2%
inactive: [1] 70.1% | [2] 101% | [3] 70.4% | [4] 60.5% | [7] 17.6% | [8] 17.8% | [9] 52.7% | [13] 17.6% | [15] 61.1% | [16] 53.8% | [17] 62.6% | [18] 70.8% | [19] 92.8%

Cn1cc(-c2csc(-c3cn(C)c4ccccc34)n2)c2cnccc21
inactive: [1] 83.2% | [2] 112% | [3] 66.6% | [4] 42.1% | [6] 55.5% | [7] 16.7% | [8] 15.3% | [11] 29.2% | [16] 45.1%
active: [5] -46.2% | [9] -87.9% | [10] -68% | [12] -39.2% | [13] -92.4% | [14] -17.7% | [15] -40.7% | [17] -73.1% | [18] -87% | [19] -58.2% | [20] -82.6%

COc1ccc(C2[C@@H](Cl)C(=O)N2c2cc(OC)c(OC)c(OC)c2)cc1Cl (stereo not given in full)
active: [5] 5.19% | [7] -28.7% | [9] 5.5% | [10] -50.2% | [11] 6.13% | [12] 5.8% | [15] -2.33% | [17] 8.96% | [18] 9.09% | [20] -4.46%
inactive: [1] 34.9% | [2] 59.8% | [3] 40% | [4] 21% | [6] 33.6% | [8] 14.8% | [13] 69.1% | [14] 33.5% | [16] 26.1% | [19] 31.5%

COc1ccc(-c2nc3ccc(C)cc3c3c2c(=O)n(C)c(=O)n3C)cc1OC
inactive: [1] 98.8% | [2] 108% | [3] 118% | [4] 112% | [5] 112% | [6] 99.2% | [7] 107% | [8] 89.9% | [9] 103% | [10] 109% | [11] 108% | [12] 107% | [13] 111% | [14] 102% | [15] 99.2% | [16] 100% | [17] 91.3% | [18] 108% | [19] 114% | [20] 109%

COc1ccc(C/C(C)=C(\c2ccc(Cl)cc2)c2ccc(OCCN3CCCC3)cc2)cc1
inactive: [1] 85% | [2] 98.1% | [3] 91.6% | [4] 94.6% | [5] 81.9% | [6] 70.5% | [7] 90% | [8] 79% | [9] 83.7% | [10] 47.8% | [11] 98.5% | [12] 13% | [13] 93.5% | [14] 85.7% | [15] 64.1% | [16] 86.5% | [17] 99.2% | [18] 88% | [19] 93.5% | [20] 62.9%

COc1cc(/C=C/c2cn[nH]c2-c2ccc(C)cc2)cc(OC)c1OC
active: [20] -3.71%
inactive: [1] 56.2% | [2] 65.4% | [3] 56.7% | [4] 33.8% | [5] 17.1% | [6] 45.6% | [7] 23.1% | [8] 29.2% | [9] 37.1% | [10] 12.6% | [11] 43.4% | [12] 15.5% | [13] 52.3% | [14] 47.4% | [15] 16.1% | [16] 49.2% | [17] 11.5% | [18] 41.7% | [19] 39.5%

N#CSc1c[nH]c2ccc(/C=C/C(=O)/C=C(O)/C=C/c3ccc4[nH]cc(SC#N)c4c3)cc12
active: [6] -21.3% | [7] -63.9% | [10] -39.7% | [12] -15.2% | [15] 9.89% | [20] -5.11%
inactive: [1] 25.3% | [2] 31.6% | [3] 96.9% | [4] 28.1% | [5] 12.5% | [8] 12.4% | [9] 13.9% | [11] 29% | [13] 20.7% | [14] 22.8% | [16] 35.5% | [17] 57.3% | [18] 13.5% | [19] 25.9%

CCOC(=O)C(CCN(C)C)c1ccccc1 (stereo not given)
inactive: [1] 94.4% | [2] 90.3% | [3] 91.9% | [4] 88.8% | [5] 105% | [6] 78.8% | [7] 84.5% | [8] 91.8% | [9] 98.1% | [10] 116% | [11] 105% | [12] 107% | [13] 96% | [14] 99% | [15] 90.4% | [16] 90% | [17] 101% | [18] 96.2% | [19] 94.2% | [20] 106%

C=C1C(=O)O[C@H]2[C@H]1CC/C(COC(=O)C(=O)c1c[nH]c3ccc(Cl)cc13)=C\CC[C@@]1(C)O[C@@H]21
active: [1] -55.7% | [2] -73% | [3] -76.2% | [4] -53.1% | [5] -72.9% | [6] -92.8% | [7] -48.4% | [8] -82.2% | [9] -99.1% | [10] -51.9% | [11] -96.2% | [12] 2.92% | [13] -75.7% | [14] -74.8% | [15] -92.9% | [16] -81.3% | [17] -10.6% | [18] -78.5% | [19] -75.9% | [20] -83.1%

Cc1cccc(NC(=O)Cn2cc(CN3CCN(c4ccnc5cc(Cl)ccc45)CC3)nn2)c1
inactive: [1] 89.4% | [2] 75.5% | [3] 93.1% | [4] 80.1% | [5] 94% | [6] 56.3% | [7] 80.3% | [8] 94.1% | [9] 101% | [10] 98.6% | [11] 106% | [12] 71.6% | [13] 92.5% | [14] 78.2% | [15] 90.7% | [16] 81.8% | [17] 93.7% | [18] 93.4% | [19] 105% | [20] 92.5%

COC1C(O)CC(OC2CC(OC3CC(O[C@@H]4C(=O)c5c(cc6cc(OC7CC(OC8CC(O)C(O)C(C)O8)C(O)C(C)O7)c(C)c(O)c6c5O)CC4[C@H](OC)C(=O)O)OC(C)C3O)OC(C)C2O)OC1C (stereo not given in full)
active: [1] 6.6% | [2] -36.1% | [4] 1.26% | [7] -13.7% | [8] 8.44% | [15] -45.7% | [18] 5.86% | [19] -8.56%
inactive: [3] 14.5% | [5] 13.5% | [6] 20.4% | [9] 34.7% | [10] 14.7% | [11] 22.3% | [12] 21.2% | [13] 13.9% | [14] 48.4% | [16] 28.4% | [17] 10.9% | [20] 35.4%

COCCn1cc(-c2nc(-c3cn(CCOC)c4ncccc34)cs2)c2cc(F)ccc21
inactive: [1] 53.5% | [2] 75.4% | [3] 46.9% | [4] 74.4% | [5] 49.7% | [6] 56.9% | [7] 33.3% | [8] 53.7% | [9] 76.6% | [10] 35.5% | [11] 86.1% | [12] 63.7% | [13] 95.3% | [14] 44.9% | [15] 86.5% | [16] 91.6% | [17] 74.7% | [18] 76.1% | [19] 69.5% | [20] 66.6%

COc1cc(N2C(=O)[C@H](Cl)C2c2ccc(SC)cc2)cc(OC)c1OC (stereo not given in full)
active: [5] 5.39% | [6] -0.311% | [7] -7.37% | [9] -0.223% | [10] -45.6% | [11] 7.66% | [12] 4.94% | [15] -16.1% | [17] -7.12% | [18] 8.03% | [20] -2.68%
inactive: [1] 16.7% | [2] 53.8% | [3] 42.9% | [4] 23.1% | [8] 11.1% | [13] 78.4% | [14] 29.3% | [16] 28.9% | [19] 27.3%

O=C(C[C@]1(O)C(=O)Nc2ccc(Br)cc21)c1ccco1
inactive: [1] 97% | [2] 92.9% | [3] 93.8% | [4] 106% | [5] 105% | [6] 102% | [7] 88.3% | [8] 104% | [9] 108% | [10] 106% | [11] 106% | [12] 93.8% | [13] 84.1% | [14] 98.6% | [15] 108% | [16] 88.5% | [17] 103% | [18] 104% | [19] 101% | [20] 99.1%
